# Autofluor Jurkat – counter-screen for VLA-4 integrin: compound autofluorescence in Jurkat cells. hit rate 0.61% among 24,000. flow cytometry; stronger effect = higher value; 1 = vehicle-only cell background. fluorescence ratio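 (tested at 10 µM compound in the well)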;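 active = fluorescence ratio above 2.44, which is 1 plus 3 SD of all ratios; inconclusive = signal too bright to measure linearly, ratio around 10 or more; inactive = fluorescence ratio below 2.44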;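 also: green fluorescence of cells measured with 488 nm excitation and 530 nm emission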
# VLA-4 antagonist – inhibitors of LDV-FITC ligand binding to Mn2+-activated human VLA-4 integrin; hit rate 0.2% among 24,000; AID 529; inhibition, % at 10 µM (by protocol); Jurkat cells, LDV-FITC binding with Mn2+, flow cytometry; 100% = Mn2+-driven binding gain fully reversed;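 active = inhibition above 50%; inconclusive = compound itself fluorescent, judged against control cell fluorescence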;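 also: 0% = Mn2+ stimulated cells lacking compound and 100% = ligand binding without Mn2+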
# Prostate diff – activators of LNCaP prostate cell differentiation. side scatter shift, % at 10 µM. hit rate 0.56% among 24,000. flow cytometry side scatter, 4 d;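 active = side scatter shift above 30%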;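 also: androgen-responsive LNCaP prostate cancer cells in charcoal-stripped serum medium; percent of cells past a gate set so DMSO wells show 10% shift; higher shift means more granular cells and more differentiation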
# FPR ligand – human FPR ligand, with FPRL1 counter-screen | P21462 | FPR-expressing cells, fluorescent ligand binding, flow cytometry | inhibition, % (test concentration not listed) | hit rate 0.74% among 24,000 | AID 440;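 also: 0% = buffer wells and 100% = receptor blocker peptide wells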
# Target sequence (P21462 whole entry, looked up): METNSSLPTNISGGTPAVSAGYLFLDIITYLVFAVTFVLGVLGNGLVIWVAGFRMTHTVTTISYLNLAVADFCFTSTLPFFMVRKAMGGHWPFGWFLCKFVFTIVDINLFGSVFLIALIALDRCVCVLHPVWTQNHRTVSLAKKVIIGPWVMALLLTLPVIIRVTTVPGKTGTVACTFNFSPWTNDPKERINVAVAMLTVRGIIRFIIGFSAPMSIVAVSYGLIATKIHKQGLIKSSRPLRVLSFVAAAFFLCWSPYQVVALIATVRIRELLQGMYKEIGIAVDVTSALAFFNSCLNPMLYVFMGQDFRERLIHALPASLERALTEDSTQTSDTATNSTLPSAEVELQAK
# FPRL1 binder – human FPRL1 ligand, with FPR counter-screen; FPRL1-expressing cells, fluorescent ligand binding inhibition, flow cytometry; inhibition, % (no concentration beside the values); hit rate 0.3% among 24,000; AID 441;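 also: 0% = buffer alone and 100% = receptor blocker peptide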
# VLA-4 agonist – allosterically activates the human VLA-4 integrin; Jurkat cells, LDV-FITC binding, flow cytometry; P13612; activation, % at 10 µM (by protocol); 24,000 tested, under 10 active;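 active = fluorescent ligand binding to cells raised by more than 40% of the manganese-induced maximum; inconclusive = compound's own fluorescence above 85% of the ligand control signal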;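 also: 0% = ligand binding without compound and 100% = manganese-stimulated maximal binding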
# Active calls of the source: *; ? = inconclusive; nt = no result shown. Rows were chosen to be rich in hits. Some 2.4% of all compounds tested hit in one or more screens of this group. Rule as the data show it, unless noted: active = inhibition above about 30%; inconclusive = no clear call, values can overlap the other calls; inactive = below that.
SMILES,Autofluor Jurkat,VLA-4 antagonist,Prostate diff,FPR ligand,FPRL1 binder,VLA-4 agonist
COc1ccccc1-c1cc(C(=O)N2CCN(c3ccccc3OC)CC2)no1,1.2,-7,5,1,0,-7
CCC(=O)c1ccc(OCC(O)Cn2cnc3ccccc32)cc1 (stereo not drawn),3.2*,?,14,-6,-2,?
CCOC(=O)N1CCC(NC(=O)C2CCCN(Cc3nc(-c4cccc(Cl)c4)oc3C)C2)CC1 (stereo not drawn),0.92,?,4,0,0,?
COc1ccccc1C1/C(=C(/O)c2ccc(C)cc2)C(=O)C(=O)N1CC(C)O (stereo not drawn),nt,nt,nt,-10,1,nt
CCOc1cc2[nH]c(=O)n(CCCCC(=O)NC3CCCCCC3)c(=O)c2cc1OCC,0.95,66*,9,0,8,-10
COc1ccc(C(=O)N(Cc2ccco2)C(C(=O)NC2CCCC2)c2ccc(O)cc2)cc1OC (stereo not drawn),1.1,6,13,-5,-6,0
O=C(NCC12CC3CC(CC(C3)C1)C2)c1cc2n(n1)C(C(F)(F)F)CC(c1ccco1)N2 (stereo not drawn),3.5*,?,1,7,-12,?
CC1(C(=O)NC2CCCC2)CCC(=O)N1Cc1ccccc1 (stereo not drawn),1.2,9,6,-4,2,4
COc1ccc(N2CCN(C(=O)c3ccc(CNc4c(N5CCOCC5)c(=O)c4=O)cc3)CC2)cc1,0.99,-11,10,-1,0,6
O=C(NCc1cccs1)C1CCCN(S(=O)(=O)c2cccs2)C1 (stereo not drawn),1.2,26,15,-4,2,-6
COc1ccc(OC)c(C(=O)c2nc3c(n2O)CCCCC3)c1,1.1,2,10,54*,52*,-6
CCOC(=O)c1cc2c(=O)n3ccccc3nc2n(Cc2ccco2)c1=NC(=O)c1cccnc1,4.3*,?,4,-6,0,?
CCN(CC)S(=O)(=O)c1ccc(Nc2nc3ccccc3n3nnnc23)cc1,3.2*,?,6,-11,-2,?
Cc1cc(SCC(N)=O)nc(SCC(=O)c2ccccc2)n1,1,-2,15,48*,49*,6
CCN(CC)S(=O)(=O)c1ccc(NC(=O)Cn2cnc3ccccc3c2=O)cc1,1,-5,14,0,1,-3
Nc1nc(N2CCN(C/C=C/c3ccccc3)CC2)nc2ccccc12,1.1,1,9,-4,-8,-1
COc1ccc(-c2nc3cc(NC(=O)Cc4ccc(OC)c(OC)c4)ccc3o2)cc1,1.1,15,6,3,1,-6
CC1CCN(c2nc(-c3ccccc3)c(C#N)c(=O)[nH]2)CC1,1.2,-14,4,35*,1,-5
CCCCn1c(NC(=O)CC)c(C#N)c2nc3ccccc3nc21,3.1*,?,8,48*,-1,?
O=c1c2c(nc3c(-c4ccc(Cl)cc4)c[nH]n13)CCCC2,nt,nt,nt,71*,1,nt
CC1CCN(CCNC(=O)c2ccc3c(=O)n(CCc4ccccc4)c(=O)[nH]c3c2)CC1,0.93,11,5,-3,-5,3
CCCCOc1ccc(CC(=O)NO)cc1,1,-20,1,2,1,6
COc1cccc(/C(O)=C2/C(=O)C(=O)N(Cc3ccco3)C2c2ccncc2)c1 (stereo not drawn),nt,nt,nt,12,-2,nt
CCCc1[nH]nc2c1C(CCc1ccccc1)C(C#N)=C(N)O2 (stereo not drawn),1.2,61*,4,1,2,-10
Cc1[nH]n2c(=O)cc(C(C)C)nc2c1-c1ccccc1,nt,nt,nt,-4,-1,nt
SMILES,Autofluor Jurkat,VLA-4 antagonist,Prostate diff,FPR ligand,FPRL1 binder,VLA-4 agonist
O=c1cc(N2CCc3ccccc3C2)[nH]c(=O)n1C1CCCCC1,1,4,62*,0,1,-5
CCc1c(C)nc2c(C#N)c(C)[nH]n2c1=O,nt,nt,nt,50*,27,nt
CCOc1ccccc1C1C(C#N)=C(N)Nc2onc(-c3ccccc3)c21 (stereo not drawn),1.1,51*,3,20,20,-8
CC(C)C(O)P(=O)(OCc1ccccc1)c1ccc(N(C)C)cc1 (stereo not drawn),0.96,-4,2,-1,0,-2
Cc1c(C)[n+](=O)c2c(n1[O-])CCCCC2,1,-16,6,-3,0,-2
COc1cccc(-c2nc(CS(=O)(=O)CC(=O)NCCC(C)C)c(C)o2)c1,1,22,3,34*,2,0
CC1CCN(C(=O)CSc2ccc3nnc(-c4ccccc4)n3n2)CC1,1.2,?,2,0,-2,?
COc1ccc(C2/C(=C(/O)c3ccccc3)C(=O)C(=O)N2CC(C)O)c(OC)c1 (stereo not drawn),1.5,?,13,42*,7,?
O=C(NCc1cccnc1)C1c2ccccc2C(=O)N1C1CCCCCCC1 (stereo not drawn),1,20,7,48*,13,-20
Cc1cccc(N2CCN(C(=O)CCn3c(=S)[nH]c4cc5c(cc4c3=O)OCO5)CC2C)c1 (stereo not drawn),1.2,-21,8,1,-6,8
Cc1nn(-c2ccccc2)c2sc(-c3n[nH]c(=S)o3)cc12,1,-5,4,-2,-7,0
O=C(Cn1cc2c(n1)CCCC2)NCc1cccc(Cl)c1,0.98,-4,5,3,1,4
CCOc1ccccc1NC(=O)CSc1nccn1-c1ccccc1,0.97,28,17,44*,37*,-4
O=C(Cn1cc(C(=O)c2cccs2)c2ccccc21)NCc1ccc2c(c1)OCO2,0.92,?,6,-11,-2,?
Cc1ccc(/C(O)=C2\C(=O)C(=O)N(c3cc(C)on3)C2c2cccc(Br)c2)cc1 (stereo not drawn),nt,nt,nt,40*,27,nt
C=CCN1C(=O)C2(/C(=C(\O)c3ccc4c(c3)OCCO4)C(=O)C(=O)N2CCCOC)c2ccccc21 (stereo not drawn),1,-14,19,32*,2,6
Cc1ccc(N(CC(=O)N2CCN(C3CCCCC3)CC2)S(=O)(=O)c2cccnc2)cc1,0.96,-12,5,-6,-9,1
CCCCn1c(NC(=O)c2ccccc2Cl)c(C#N)c2nc3ccccc3nc21,nt,nt,nt,3,-1,nt
O=C(CN(Cc1ccccc1F)S(=O)(=O)c1ccc(Cl)cc1)NCCCO,1.1,-14,4,-11,-3,2
CC(=O)Nc1cc(C(=O)N2CCOCC2)ccc1S(=O)(=O)c1ccc(C)cc1,1.1,?,37*,-1,13,-5

# Screening results: PubChem, NMMLSC
